Consider 90 compounds from ChEMBL document CHEMBL3988442, “University of Dundee, Small-Polar-MMV Screening Library” (2021).

Each structure is given as a SMILES string. The campaign covered roughly 69,000 compounds. About 950 (1.4%) showed an effect of 50% or more. Only a selection was taken, and strong results are over-represented in it overall.

The subject of the test is Mycobacterium tuberculosis. Kind of test: Cornell M. t heat shock assay. Note: in the data most compounds retested in dose-response had high values. The class given is functional, organism-based. Details: dose or concentration left out as unconfirmed.
Take `Cc1nonc1OCCNc1ncnc2sc3c(c12)CCNC3`: the “Percent Effect” value was 19.66%. Then `Cc1ccccc1CS(=O)(=O)Cc1nc(C2CC2)no1`, with 92.63%. Then `Cn1nc(CNC(=O)c2ccc(OC(F)(F)F)cc2)c2c1CCOC2`, with -19.12%. Then `COCc1nc2cc(NCc3ccc(CO)o3)ccc2o1`, with -21.34%; and `O=CO.c1nc(CN2CCCC(Cc3ccc(NC4CCCC4)nn3)C2)c[nH]1` (stereo not given), with 20.05%; and `Cl.O=c1c2sccc2nc2n1CCN(Cc1ccccc1C(F)(F)F)CC2`, with 24%.

As to `COc1c(CNC2CCSc3ccc(F)cc32)c(C)nn1C.Cl` (stereo not given), the “Percent Effect” value stood at 15.14%. As for `CCNC(=O)NCc1ccccc1NS(=O)(=O)c1ccccc1`, the figure is 35.07%; as for `O=C(O)C(F)(F)F.O=C(O)C(F)(F)F.c1cnn(Cc2nnc3n2CCCN(Cc2ccsc2)C3)c1`, -42.35%. As for `CN1CCN(C)C2(CCN(Cc3ccsc3)CC2)C1=O.O=C(O)C(F)(F)F`, the figure is -19.83%; as for `c1ccc(-c2nc3c(c(NCc4n[nH]c5c4CCC5)n2)CCNC3)cc1`, 105.2%. Then `c1ccc(CN(Cc2cccc3cnccc23)CC2CCCO2)nc1` (stereo not given), with 13.24%. On to `CCOCC1c2c(ncn2C)CCN1C(=O)c1cscn1` (stereo not given), for which the “Percent Effect” value is reported as 57.96%. As for `O=C(O)C(F)(F)F.O=C(O)C(F)(F)F.c1cncc(OC[C@@H]2CC[C@H]3[C@H](CCN3Cc3cccs3)O2)c1`, the figure is -169%; as for `Oc1nc(N2CCOCC2)nc2c1CCN(Cc1cccc(F)c1)CC2`, -9.224%. Then `Cc1ccc2c(c1)OCCCC2NC1CCN(C)CC1` (stereo not given), with 11.02%. Then `Cc1nc(CN2CCO[C@H]3[C@@H](OCc4cccnc4)CC[C@@H]32)cs1.O=C(O)C(F)(F)F.O=C(O)C(F)(F)F`, with -27.98%. Take `CCc1[nH]c2c(CNc3nccc(N)n3)cc(C)cc2c1C`: the “Percent Effect” value turned out to be 83.04%. As for `CC(C1CCN(Cc2ccc(N(C)C)nc2)CC1)N1CCOCC1` (stereo not given), the figure is -22.49%; as for `Cn1ccc(-c2cc(C(=O)N3CCCCC3)c3ccccn23)n1`, 2.688%. As for `Cl.NC(=O)COc1ccc(CNCc2cc(F)cc(F)c2)cc1`, the figure is -21.98%; as for `O=C(Cc1c[nH]c2ccccc12)N1CCN(C(=O)c2ccoc2)CC1`, 3.224%. As for `CCCc1nn(Cc2ccc(Br)s2)c(=O)o1`, the figure is 31%; as for `CC(c1cccc(-c2ncccc2C#N)c1)N(C)C` (stereo not given), 73.93%; as for `c1ccc(CN2CCN(c3ccc4nncn4n3)CC2)nc1`, 6.511%.

For `COc1ccc(C(C)N(C)Cc2c(C3CC3)[nH]c3ncccc23)cc1.Cl` (stereo not given), the “Percent Effect” value came out at -15.93%. Consider `O=C(O)C(F)(F)F.O=C1C[C@H]2[C@H](CCN2Cc2ccccn2)N1CC1CC1`, for which the “Percent Effect” value was -8.238%. Then `Cn1ncc2c1CN(Cc1ccc(F)cc1)CC2COCC1CC1.O=C(O)C(F)(F)F.O=C(O)C(F)(F)F` (stereo not given), with -18.92%; and `Cc1cccc(CN2C(=O)CCC23CCN(C(=O)c2ccco2)CC3)n1.O=C(O)C(F)(F)F`, with -22.73%.

On to `CCOC(=O)CNC(=O)c1cccnc1Oc1ccc(Cl)cc1`, for which the “Percent Effect” value was -21.74%. Turning to `COc1ccc(C2=CNC(C(F)(F)F)=CC2N)cc1` (stereo not given), the “Percent Effect” value came to 1.706%. As for `O=C(NCC1CC1)[C@@H]1CCO[C@@H]2CCN(CCc3ccccc3)C[C@H]21.O=C(O)C(F)(F)F`, the figure is -21.47%; as for `O=C(O)C(F)(F)F.O=C(O)C(F)(F)F.c1cnc(N2CCC3(CCN(Cc4ccncc4)CC3)CC2)nc1`, 6.802%.

As for `Cc1csc(CN2CCn3c(COc4cccnc4)cnc3C2C)n1.O=C(O)C(F)(F)F.O=C(O)C(F)(F)F` (stereo not given), the “Percent Effect” value was 18.26%.

Consider `CCOC1COC2(CCN(Cc3cccc(F)c3)CC2)C1.O=C(O)C(F)(F)F` (stereo not given), for which the “Percent Effect” value was determined as -9.066%.

With `CCc1[nH]c2c(CNC(=O)C3CNC(=O)C3)cc(C)cc2c1C` (stereo not given), the “Percent Effect” value is given as 7.867%. Then `CC1CN(CC2CCCCC2)CCN1c1ccc2nncn2n1` (stereo not given), with 16.09%; and `Cn1cc(C2CCCN2CCc2nc3ccccc3c(=O)[nH]2)cn1` (stereo not given), with 2.636%.

As to `Cc1ccc2c(c1)OCCCC2NCc1nnc2n1CCCCC2` (stereo not given), the “Percent Effect” value came out at -7.759%.

For `Cc1csc(CN(C)c2cc(C)nc3c(C)c(C)nn23)n1`, the “Percent Effect” value was 96.63%.

As to `CCOc1nc2cccnc2n(CC(=O)NCCOC)c1=O`, the “Percent Effect” value was 5.103%. As for `CN(C)[C@@H]1CCN(C(=O)Cc2cccs2)[C@H]1Cc1cnn(C)c1.O=C(O)C(F)(F)F`, the figure is 5.582%; as for `Cc1csc(CCNCc2cnc3c(c2)c(C)nn3C)n1.Cl`, 6.139%; as for `CN(Cc1ccccc1OC(F)(F)F)C(=O)C1CCCN(C(N)=O)C1` (stereo not given), 92.25%. As for `O=C(O)C(F)(F)F.O=C(c1ccco1)N1CC2(CCNCC2)c2cc(Cl)ccc21`, the figure is -24.85%; as for `COc1nccnc1-c1cc(NC2CCCC2)nc2[nH]ccc12`, 103.35%. `CC(CCc1ccco1)NC(=O)Nc1cc(C(F)(F)F)c[nH]c1=O` (stereo not given): the “Percent Effect” value was found to be 102.3%.

Take `CCC(CC)C(=O)N1CCOC2(COCCN(CC(=O)NC)C2)C1.O=C(O)C(F)(F)F` (stereo not given): the “Percent Effect” value was -7.076%. `NC(CC1CCCC1)c1ccc(Oc2ccccc2)cc1` (stereo not given): the “Percent Effect” value stood at 102.825%. As to `CCN(CC)CCn1c(NC(=O)c2scnc2C)nc2ccccc21`, the “Percent Effect” value is 46.93%. Then `CCOCCCNC(=O)c1cn(C(C)(C)C)c2ncccc12`, with 48.73%; and `c1ccc(-c2nc(CN3CCOC(Cn4cccn4)C3)no2)cc1` (stereo not given), with 2.98%; and `Cc1ccc(Oc2c(F)cccc2OC[C@@H](N)CC(C)C)cc1`, with 104.6%. Then `CC(=O)Nc1nc(CN2CCCC2Cn2cccn2)cs1` (stereo not given), with -5.465%. As for `COc1ccc(CN2C[C@@H]3CC[C@H](C2)N(S(=O)(=O)C2CC2)C3)cc1`, the figure is -4.175%; as for `CC(C)(C#N)C(=O)Nc1nccn1Cc1ccc(Br)cc1`, 102.4%.

With `COCc1nn(C(C)C)c2c1CCN(Cc1ccoc1)C2.O=C(O)C(F)(F)F`, the “Percent Effect” value was found to be -50.08%. Then `Fc1ccccc1CC1CCN(Cc2nccs2)CC1`, with 7.97%; and `COc1ccc(F)c(CN(CCCn2ccnc2)Cc2ccc(C)s2)c1.O=C(O)CC(O)(CC(=O)O)C(=O)O`, with 102.4%.

As for `O=C(O)C(=O)O.c1cncc(CN2CCC(c3ccc4c(c3)OCO4)CC2)c1`, the “Percent Effect” value was found to be -6.288%.

Regarding `O=C(Nc1cccc2c1CCCC2)C1CCCN1c1nccs1` (stereo not given), the “Percent Effect” value is on record as 50.83%. Then `O=C(N[C@H]1CCCC[C@@H]1O)c1ccc(-c2nc3ccccc3[nH]2)cc1`, with 47.47%; and `COC1COC2(CCN(Cc3ccc(Cl)cc3)CC2)C1.O=C(O)C(F)(F)F` (stereo not given), with -23.85%. As for `CCn1c(CN(C)Cc2cnc(C)s2)nc2cc(F)ccc21`, the figure is -9.437%; as for `CC(C)c1nn(C)c(N(C)C)c1CNCc1cccc2cccnc12.Cl`, 16.12%; as for `COc1cccc(C2CCN(c3ccc4cc[nH]c4n3)C2)c1OC` (stereo not given), 36.99%. As for `O=C(O)C(F)(F)F.O=C(O)C(F)(F)F.c1cnn(CCCO[C@@H]2CN(C3CCOCC3)[C@@H]3CCCO[C@@H]32)c1`, the figure is -22.39%. Take `CCOc1ccc(Br)cc1C1CCCCN1.Cl` (stereo not given): the “Percent Effect” value was found to be 18.96%. Then `Cn1ccnc1CN1CCC2(CC1)CCN(c1ccccc1)C2=O.O=C(O)C(F)(F)F`, with 8.178%. As for `Cc1nc(Nc2nccs2)cc(C2CCCN2C2CCOCC2)n1` (stereo not given), the figure is -17.35%; as for `Cc1ccc(CN2CC[C@H](c3nnc(COc4ccc(F)cc4)o3)C2)o1`, 102.2%; as for `O=C(NCCc1c[nH]c2ccc(F)cc12)C1(n2cnnn2)CCCCC1`, 102.2%. As for `COc1ccc(CN2CCN(c3ncc(Cl)cn3)CC2)cc1`, the figure is -15.93%.

For `CCCOC1CCCN(Cc2nc(-c3ccc(F)cc3F)oc2C)C1` (stereo not given), the “Percent Effect” value is -26.76%. Then `O=C(Cn1cccc2cc(-c3ccc(F)cc3)nc1-2)N1CCC(O)CC1`, with -13.39%. Regarding `Cl.Nc1cnn(CC(=O)N2CCCCC2)c1`, the “Percent Effect” value is given as -8.542%.

In the case of `O=C(N1CCCC1)C12CC(CN1Cc1nccs1)C2`, the “Percent Effect” value was determined as 42.03%. Regarding `COCC1Cn2nnc(-c3cnn(C)c3)c2CN1Cc1ccoc1.O=C(O)C(F)(F)F` (stereo not given), the “Percent Effect” value is 5.008%. As for `O=C(Cn1cccnc1=O)NC(Cc1cccs1)c1ccccn1` (stereo not given), the figure is -7.839%; as for `O=C(O)C(F)(F)F.O=C(c1cccnc1)N1CCC2(CCN(C(=O)N3CCCC3)CC2)C1`, 2.065%; as for `Cl.c1cncc(CNc2cncc(C3CCCN3)n2)c1` (stereo not given), -18.35%. With `CC(C)c1nnc2n1CC(CNCc1cccnc1)CC2` (stereo not given), the “Percent Effect” value was -38.13%. Then `CN(C)S(=O)(=O)N1CCN(c2ccnc(N3CCCCC3)n2)CC1`, with -3.243%; and `CCN1CCC2(CC1)OCCN2C(=O)c1cc(Cl)c(OC)c(Cl)c1.Cl`, with 13.79%; and `COc1ccccc1NC(=O)N1CCCC1c1ccco1` (stereo not given), with 40.09%. Then `O=C1CCNc2ncc(-c3ccc(Cl)cc3)cc2CN1C1CC1`, with 53.07%; and `CCCNc1cc(-c2c[nH]nc2C2CCN(C(=O)C3CCC3)C2)ccn1` (stereo not given), with -8.816%. Then `CC(=O)N1Cc2ccnn2CC(C(=O)NCc2cccnc2)C1.O=C(O)C(F)(F)F` (stereo not given), with 37.04%. For `Cc1nccn1CCCn1cncc1-c1ccc2c(c1)CCC(C)N2C.Cl` (stereo not given), the “Percent Effect” value is recorded as 8.681%.

In the case of `O=c1cc(CN2C[C@H]3CC[C@@H]2CN(Cc2ccccc2)C3)[nH]c(=O)[nH]1`, the “Percent Effect” value stood at -10.28%.
